Where a name gives a salt, the structure may show the parent alone. ± gives the standard deviation of the averaged measurements.
The compounds below were run on E. coli TESEC Mtb Alr (assay: growth (OD600 after 10 h); higher = more growth (less inhibition)). Settings: arabinose 10000000 nM; compound 0.1 mM; raw OD600 reference: median of DMSO wells […], cell-free background 0.052.
Protocol: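 TESEC Mtb Alr E. coli (ΔaraC ΔtolC ΔentC Δalr ΔdadX, arabinose-inducible Mtb Alr) or the Alr+ wild-type control strain, grown in defined M9-fructose medium without D-alanine in 96-well plates with Prestwick library compounds at 0.1 mM and 1% DMSO. Low Alr induction is 0.1 µM arabinose and high induction is 10 mM arabinose.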

| Compound | growth |
| --- | --- |
| COc1ncnc(NS(=O)(=O)c2ccc(N)cc2)c1OC [Sulfadoxine] | 0.306 ± 0.007 |
| c1ccc(C2CN3CCSC3=N2)cc1 (stereo not given) [Tetramisole hydrochloride] | 0.316 ± 0.015 |
| CCCC1O[C@@H]2C[C@H]3[C@@H]4CCC5=CC(=O)C=C[C@]5(C)[C@H]4[C@@H](O)C[C@]3(C)[C@]2(C(=O)CO)O1 (stereo not given in full) [Budesonide] | 0.269 ± 0.0039 |
| COc1cc2ncnc(Nc3ccc(F)c(Cl)c3)c2cc1OCCCN1CCOCC1 [Gefitinib] | 0.0533 ± 0.0025 |
| C[C@H]1C[C@@H]2[C@H]([C@@H](O)C[C@@]3(C)[C@H]2CC[C@]3(O)C(=O)CO)[C@@]2(C)C=CC(=O)C=C12 [Methylprednisolone, 6-alpha] | 0.295 ± 0.021 |
| C[C@@H](O)[C@H]1C(=O)N2C(C(=O)O)=C(SCCNC=N)C[C@H]12 [Imipenem] | 0.111 ± 0.011 |
| CC(=O)Oc1ccccc1C(=O)Nc1ncc([N+](=O)[O-])s1 [Nitazoxanide] | 0.0545 ± 0.0013 |
| CC[C@H](C)[C@H](N)C1=N[C@H](C(=O)N[C@@H](CC(C)C)C(=O)N[C@H](CCC(=O)O)C(=O)N[C@H](C(=O)N[C@H]2CCCCNC(=O)[C@H](CC(N)=O)NC(=O)[C@@H](CC(=O)O)NC(=O)[C@H](Cc3cnc[nH]3)NC(=O)[C@@H](Cc3ccccc3)NC(=O)[C@H]([C@@H](C)CC)NC(=O)[C@@H](CCCN)NC2=O)[C@@H](C)CC)CS1 [Bacitracin] | 0.348 ± 0.028 |
| c1ccc([C@H]2CN3CCSC3=N2)cc1 [Levamisole hydrochloride] | 0.353 ± 0.019 |
| CN(Cc1cnc2nc(N)nc(N)c2n1)c1ccc(C(=O)N[C@@H](CCC(=O)O)C(=O)O)cc1 (racemic) [Amethopterin (R,S)] | 0.125 ± 0.0053 |
| CCOC(=O)C1=C[C@]2(CC)CCCN3CCc4c(n1c1ccccc41)[C@@H]32 [Vinpocetine] | 0.337 ± 0.016 |
| COc1ccccc1O [Guaiacol] | 0.356 ± 0.009 |
| CC(=O)Oc1ccccc1C(=O)O [Acetylsalicylic acid] | 0.334 ± 0.012 |
| C[C@]12CC[C@@H]3c4ccc(O)cc4C[C@@H](CCCCCCCCC[S+]([O-])CCCC(F)(F)C(F)(F)F)[C@H]3[C@@H]1CC[C@@H]2O (stereo not given in full) [Fulvestrant] | 0.355 ± 0.028 |
| CC(=O)O[C@H]1C[C@@H]2CC[C@@H]3[C@H](CC[C@@]4(C)[C@H]3C[C@H]([N+]3(C)CCCCC3)[C@@H]4OC(C)=O)[C@@]2(C)C[C@@H]1N1CCCCC1 [Vecuronium bromide] | 0.0791 ± 0.0096 |
| NS(=O)(=O)c1cc(C2(O)NC(=O)c3ccccc32)ccc1Cl (stereo not given) [Chlorthalidone] | 0.3322 ± 0.002 |
| CC[C@H]1OC(=O)[C@H](C)[C@@H](O[C@H]2C[C@@](C)(OC)[C@@H](O)[C@H](C)O2)[C@H](C)[C@@H](O[C@@H]2O[C@H](C)C[C@H](N(C)C)[C@H]2O)[C@](C)(O)C[C@@H](C)CN(C)[C@H](C)[C@@H](O)[C@]1(C)O [Azithromycin] | 0.05133 ± 0.00015 |
| CC(=O)N(CC(O)CN(C(C)=O)c1c(I)c(C(=O)NCC(O)CO)c(I)c(C(=O)NCC(O)CO)c1I)c1c(I)c(C(=O)NCC(O)CO)c(I)c(C(=O)NCC(O)CO)c1I (stereo not given) [Iodixanol] | 0.334 ± 0.0038 |
| CN1CCN2c3ccccc3Cc3ccccc3C2C1 (stereo not given) [Mianserine hydrochloride] | 0.318 ± 0.015 |
| Clc1ccc2nsnc2c1NC1=NCCN1 [Tizanidine HCl] | 0.325 ± 0.015 |

| Compound | growth |
| --- | --- |
| CC(=O)[C@H]1CC[C@H]2[C@@H]3CCC4=CC(=O)CC[C@]4(C)[C@H]3CC[C@]12C [Progesterone] | 0.0648 ± 0.0061 |
| C#Cc1cccc(Nc2ncnc3cc(OCCOC)c(OCCOC)cc23)c1 [Erlotinib] | 0.35 ± 0.012 |
| Nc1cc(-c2ccncc2)c[nH]c1=O [Amrinone] | 0.362 ± 0.026 |
| COc1cc2nc(N3CCN(C(=O)C4COc5ccccc5O4)CC3)nc(N)c2cc1OC (stereo not given) [Doxazosin mesylate] | 0.0514 ± 0.0015 |
| CN1CCN(CCCN2c3ccccc3Sc3ccc(S(=O)(=O)N(C)C)cc32)CC1 [Thioproperazine dimesylate] | 0.232 ± 0.0024 |
| O=c1[nH]c(=O)n([C@H]2C[C@H](O)[C@@H](CO)O2)cc1C(F)(F)F [Trifluridine] | 0.129 ± 0.023 |
| COc1ccc2cc(CCC(C)=O)ccc2c1 [Nabumetone] | 0.297 ± 0.017 |
| CCN(CC)CCNC(=O)c1cc(Br)c(N)cc1OC [Bromopride] | 0.316 ± 0.022 |
| O=C1C(O)=C(O)C(=O)C(O)=C1O [Tetrahydroxy-1,4-quinone hydrate] | 0.333 ± 0.0084 |
| CC(=O)N(O)CCCCCNC(=O)CCC(=O)N(O)CCCCCNC(=O)CCC(=O)N(O)CCCCCN [Deferoxamine mesylate] | 0.0677 ± 0.0037 |
| O=c1cc(-c2ccc(O)c(O)c2)oc2cc(O)cc(O)c12 [Luteolin] | 0.0574 ± 0.0016 |
| Nc1nc(=O)c2nc(CNc3ccc(C(=O)N[C@@H](CCC(=O)O)C(=O)O)cc3)cnc2[nH]1 [Folic acid] | 0.34 ± 0.02 |
| O=C(O)CNC(=O)C(CS)Cc1ccccc1 (stereo not given) [Thiorphan] | 0.348 ± 0.021 |
| CC1(C)S[C@@H]2[C@H](NC(=O)[C@H](NC(=O)N3CCNC3=O)c3ccccc3)C(=O)N2[C@H]1C(=O)O [Azlocillin sodium salt] | 0.361 ± 0.013 |
| Clc1cnccn1 [2-Chloropyrazine] | 0.325 ± 0.0083 |
| O=C(C1CCCCC1)N1CC(=O)N2CCc3ccccc3C2C1 (stereo not given) [Praziquantel] | 0.37 ± 0.025 |
| C#C[C@]1(O)CC[C@H]2[C@@H]3CCC4=CC(=O)CC[C@@H]4[C@H]3CC[C@@]21CC [Norgestrel-(-)-D] | 0.331 ± 0.039 |
| CCCCOc1ccc(C(=O)CCN2CCCCC2)cc1 [Dyclonine hydrochloride] | 0.355 ± 0.033 |
| CC1CCc2c(N3CCC(O)CC3)c(F)cc3c(=O)c(C(=O)O)cn1c23 (stereo not given) [Nadifloxacin] | 0.05197 ± 5.8e-05 |
| OC(c1cc(C(F)(F)F)nc2c(C(F)(F)F)cccc12)C1CCCCN1 (stereo not given) [Mefloquine hydrochloride] | 0.0512 ± 0.00055 |
